According to the supplement of paper PMC3334620:
The full ranking holds about 33,000 sequences; the median of “E-score (-0.5 to 0.5)” is about -0.016, and the highest 2% start at about 0.3. Shown is part of a subset that was picked to be rich in the highest values.

Target: T1, Yer184c (UniProt P39961)
T1 sequence: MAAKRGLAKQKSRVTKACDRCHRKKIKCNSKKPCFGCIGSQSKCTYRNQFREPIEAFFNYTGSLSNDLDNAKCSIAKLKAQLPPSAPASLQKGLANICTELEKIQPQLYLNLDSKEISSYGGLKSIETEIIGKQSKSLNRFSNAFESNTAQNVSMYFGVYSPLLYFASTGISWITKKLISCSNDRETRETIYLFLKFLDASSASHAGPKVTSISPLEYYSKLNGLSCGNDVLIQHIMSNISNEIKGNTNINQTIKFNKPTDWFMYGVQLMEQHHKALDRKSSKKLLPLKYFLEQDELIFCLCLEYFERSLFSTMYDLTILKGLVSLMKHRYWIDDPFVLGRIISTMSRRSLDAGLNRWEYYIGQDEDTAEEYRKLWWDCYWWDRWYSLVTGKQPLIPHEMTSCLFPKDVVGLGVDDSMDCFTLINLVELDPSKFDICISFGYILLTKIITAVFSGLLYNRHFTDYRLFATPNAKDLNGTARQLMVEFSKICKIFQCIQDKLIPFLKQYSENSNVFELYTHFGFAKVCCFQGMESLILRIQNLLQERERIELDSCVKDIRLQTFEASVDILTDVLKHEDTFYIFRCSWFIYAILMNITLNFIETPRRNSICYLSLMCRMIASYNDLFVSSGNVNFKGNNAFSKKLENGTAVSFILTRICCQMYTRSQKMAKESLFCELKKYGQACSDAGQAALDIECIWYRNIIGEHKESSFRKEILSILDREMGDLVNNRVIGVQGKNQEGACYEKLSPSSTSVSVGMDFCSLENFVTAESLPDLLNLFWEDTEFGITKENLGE
Assay: PBM E-score (8-mer binding enrichment) (E-score (-0.5 to 0.5)); higher = stronger / more preferred TF binding
Settings: protein concentration: 100 nM; construct: GST-full length
Procedure: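 Universal 'all 10-mer' protein binding microarrays (Agilent AMADID 015681) probed with GST-tagged S. cerevisiae TFs (full-length or DBD) made by in vitro transcription/translation (PURExpress), about 100-200 nM. Bound TF was detected with fluorescent anti-GST. Each ungapped 8-mer (which stands for itself and its reverse complement) is scored by the PBM enrichment score (E-score), a modified Wilcoxon-Mann-Whitney statistic from -0.5 to +0.5, computed with the Universal PBM Analysis Suite. Scale: above 0.35 generally sequence-specific binding.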

Sequence | PBM E-score
ATGCCGTG | 0.115
ACTTAACA | -0.00053
CACCGCGG | 0.242
CCGGTCTC | 0.0994
GTGACATA | 0.121
AGTATCCA | -0.00531
AAGCACCA | -0.224
CGGAGTAA | 0.313
CGACCGAA | 0.273
CGTCCGGC | 0.296
GTACCGGA | 0.285
CGATAGCA | -0.114
ATTCTCGC | -0.192
ATGAAGCA | -0.0497
ATCCGAAC | 0.261
AACGAAGT | -0.0531
GACGGAAC | 0.125
AACCATCA | 0.0573
ACGGAAAA | 0.309
ATTTGATG | 0.115
ACTGCCGA | 0.262
AATATTAA | 0.311
CTTCCGCA | 0.068
ACCGGAGA | 0.33
AACATCCG | 0.381

Sequence | PBM E-score
ACCCGGAA | 0.346
CACCGAGC | 0.231
CGTCCGAA | 0.239
ATGCTGGG | -0.0916
TCCGGAGA | 0.397
GTCCCACA | 0.00972
ATTTCCCG | 0.328
ACTCTGTC | -0.139
AAATATGC | 0.0299
TATTAAAA | 0.318
ATACGAAT | 0.0699
ACTAGGAA | -0.177
CGGAACAC | 0.356
ATATATCA | 0.115
CAACTACC | -0.0226
AACATCCC | 0.141
CATGCCGG | 0.366
GGGAACAA | 0.158
CTCTTTCC | -0.089
AGTCGGCC | 0.135
CGGTCCGA | 0.335
TGTCGGAA | 0.163
TCGAAGAA | -0.0488
ATCCGATC | 0.235
AGTTCCGA | 0.313

Sequence | PBM E-score
AGACTCTA | -0.124
AACCGGTC | 0.229
AATCGTAT | 0.039
CCGTTCCA | 0.0249
ACACTCTC | 0.0613
GGACTGCC | -0.102
AGTCTCAG | -0.104
AATGAGAT | 0.127
ATTCGCCA | 0.0246
CTAACGGA | 0.284
CCGAACTA | 0.323
TAAGCACA | 0.189
ATGCTAAA | 0.0332
AGGCTTTA | -0.154
AACCGACG | 0.189
ATCCCATC | -0.19
CCGGGTTA | 0.25
ATTTCCCA | 0.107
CCCGGCGA | 0.236
GCCGGGAA | 0.331
TCCTGCAA | -0.0596
AGCCCAAG | -0.228
CGCCGAAC | 0.345
ACTCCGAG | 0.233
ACCGAAAT | 0.218

Sequence | PBM E-score
GTCGAGAA | -0.0535
CCGGATCA | 0.328
GATCAATA | 0.164
ATTCCGAA | 0.388
AACGGATT | 0.343
TACCGGTA | 0.23
GATTGGGA | -0.133
CTCGGACA | 0.306
ACCGCGGT | 0.195
CTCTTAGA | 0.0666
CCTCGGCG | 0.355
AGGAGATA | -0.134
AGCCGGGC | 0.172
ACTTCCGA | 0.285
CGGGACGC | -0.0137
AAACGATC | 0.161
AAGGCTGC | -0.0369
GATATATC | 0.266
CCGAACGG | 0.325
ACATCCGC | 0.252
AGCCAGTC | -0.153
GTACTACA | 0.0564
ATTCTGCA | 0.124
ACGTCAAG | -0.124
AGTGAGCA | -0.0113

Sequence | PBM E-score
GAACAGCA | 0.123
CTCTCATA | -0.0704
CATGCCAG | -0.161
ACACCGGA | 0.246
AGTCTTGG | -0.0577
CAGGCCCA | -0.211
ACCGGAAC | 0.398
CACTCCGA | 0.0993
CACTCCGC | -0.0284
AGCTACCA | -0.173
CGGATAGA | 0.338
AATTTTAA | 0.252
CCGGCTGC | 0.331
AAGGCGTG | -0.149
ACCGGACC | 0.29
AACCGAGA | 0.229
CTCCCACA | -0.184
AGGCGCCG | 0.207
CACTTTCC | 0.021
CGGACGAA | 0.353
AACAACCC | -0.0615
ACCCGAGC | 0.229
CCGAACGC | 0.274
TATCCGAA | 0.386
ATCGGCGA | 0.128

Sequence | PBM E-score
GTATCCGA | 0.304
AAGAGCAA | -0.0457
CCCGCTCA | -0.141
GGCCTGGA | -0.213
CCGGCGTA | 0.313
AAATATCG | 0.194
ACAACCTA | -0.00165
AAGAGGAG | -0.115
GTATGCTA | -0.0379
AGGCTTAC | -0.0812
AAGGAAAC | 0.0646
CCGCGGAA | 0.416
ATCATTAG | 0.037
GGCCGAAA | 0.398
AAGGTTGG | -0.24
ATGGGCAC | -0.072
ACGCGGCG | 0.113
GTTTTACA | -0.015
AGTTGTAG | 0.0893
CGGGGATC | 0.0365
TCCGGGAA | 0.37
AAGACCAA | 0.052
TATTCCGA | 0.389
ATATCACC | 0.093
ATGTGAGG | 0.0347

Sequence | PBM E-score
CGTCCGTA | 0.0308
ACAGCCGA | 0.0776
AACTCGGC | 0.273
GTAAGGAA | -0.0396
GAGCCGCA | 0.0573
CAAGCCTG | -0.271
CGGAAGCA | 0.332
CCCGGCCA | 0.209
AGGCCTAA | 0.0613
GCTTCCGA | 0.306
ATACTGCG | -0.0752
CTTTCCGC | 0.187
CCAGTCGG | -0.0574
CTTCGGCA | 0.333
CGGACGAC | 0.23
CTTTCGGA | 0.286
AGCCGAAG | 0.14
ATTTATAA | 0.326
CATCCGAA | 0.338
CAAGCCGC | -0.0146
CCTTGGAA | 0.00859
GTACCGAA | 0.227
TGGATCAA | -0.0363
CGGCGAAG | 0.205
